# Data from publication PMC7862700, “An all-to-all approach to the identification of sequence-specific readers for epigenetic DNA modifications on cytosine”.
# Assays:
# Assay in all cases: DAPPL (digital affinity profiling via proximity ligation, sequencing); 10 mM Tris-HCl pH 7.5, 50 mM NaCl, 1 mM DTT, 4% glycerol, room temperature, 30 min; GST-TFs on glutathione beads, 16-mer random dsDNA library, 0.1% formaldehyde crosslink after washing; high values mean tight binding
# Details in all cases: protein: recombinant; tags: N-terminal GST; dsDNA, one strand shown
# FLI1 = target: T1, FLI1 (Homo sapiens, UniProt Q01543 1-452)
# T1 sequence: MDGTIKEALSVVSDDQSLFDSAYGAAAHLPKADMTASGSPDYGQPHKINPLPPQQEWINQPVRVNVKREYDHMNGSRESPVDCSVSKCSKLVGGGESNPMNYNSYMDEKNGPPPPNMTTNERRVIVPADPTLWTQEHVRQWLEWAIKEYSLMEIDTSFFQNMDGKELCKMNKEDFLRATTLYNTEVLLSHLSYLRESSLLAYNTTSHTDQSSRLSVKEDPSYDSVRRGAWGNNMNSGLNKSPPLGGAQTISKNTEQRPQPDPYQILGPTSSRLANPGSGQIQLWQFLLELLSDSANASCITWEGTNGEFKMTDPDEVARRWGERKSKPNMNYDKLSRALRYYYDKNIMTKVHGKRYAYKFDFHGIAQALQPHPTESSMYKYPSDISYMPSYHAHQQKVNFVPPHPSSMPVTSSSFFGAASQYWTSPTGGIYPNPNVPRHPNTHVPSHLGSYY
# Procedure, shortened: (§1)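 Binding signal is given per hexamer as its read frequency for a factor divided by its frequency in the tag-only sample. GST-fused human transcription factors were expressed in yeast, captured on glutathione beads, barcoded with DNA and pooled with that sample, then incubated with 200 nmole of a 16-mer random double-stranded DNA library in Tris/NaCl/DTT/glycerol buffer for 30 min at room temperature. The pools were then washed, crosslinked, proximity-ligated, amplified by PCR and sequenced on an Illumina NextSeq500.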
# ELK1 = target: T2, ELK1 (Homo sapiens, UniProt P19419 1-428)
# T2 sequence: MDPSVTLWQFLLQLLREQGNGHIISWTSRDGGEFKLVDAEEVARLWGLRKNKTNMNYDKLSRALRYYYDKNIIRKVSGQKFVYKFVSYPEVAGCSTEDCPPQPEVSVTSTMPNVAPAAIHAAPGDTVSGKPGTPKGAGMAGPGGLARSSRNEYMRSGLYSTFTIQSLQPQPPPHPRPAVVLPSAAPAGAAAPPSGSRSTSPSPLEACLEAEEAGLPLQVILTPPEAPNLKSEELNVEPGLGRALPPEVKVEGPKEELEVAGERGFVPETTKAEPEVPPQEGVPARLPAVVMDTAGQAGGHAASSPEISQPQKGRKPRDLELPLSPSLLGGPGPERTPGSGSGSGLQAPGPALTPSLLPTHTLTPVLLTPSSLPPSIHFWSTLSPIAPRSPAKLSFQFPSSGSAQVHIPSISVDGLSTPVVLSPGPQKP
# Procedure, shortened: as §1
# GABPA = target: T3, GABPA (Homo sapiens, UniProt Q06546 1-454)
# T3 sequence: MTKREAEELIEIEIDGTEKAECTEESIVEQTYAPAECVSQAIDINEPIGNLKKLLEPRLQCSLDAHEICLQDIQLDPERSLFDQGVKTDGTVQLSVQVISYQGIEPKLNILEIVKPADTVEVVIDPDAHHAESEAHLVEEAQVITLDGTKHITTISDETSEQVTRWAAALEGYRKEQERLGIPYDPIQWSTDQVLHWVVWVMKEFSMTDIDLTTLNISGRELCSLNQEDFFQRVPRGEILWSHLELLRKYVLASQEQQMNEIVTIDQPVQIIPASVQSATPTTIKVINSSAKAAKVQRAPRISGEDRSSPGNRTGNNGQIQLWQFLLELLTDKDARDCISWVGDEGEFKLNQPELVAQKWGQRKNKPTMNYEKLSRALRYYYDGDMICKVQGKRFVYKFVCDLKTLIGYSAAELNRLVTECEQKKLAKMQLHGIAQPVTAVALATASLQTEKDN
# Procedure, shortened: as §1
# ELF1 = ELF1 (Homo sapiens, UniProt P32519 1-619)
# Sequence of ELF1 (P32519 whole entry): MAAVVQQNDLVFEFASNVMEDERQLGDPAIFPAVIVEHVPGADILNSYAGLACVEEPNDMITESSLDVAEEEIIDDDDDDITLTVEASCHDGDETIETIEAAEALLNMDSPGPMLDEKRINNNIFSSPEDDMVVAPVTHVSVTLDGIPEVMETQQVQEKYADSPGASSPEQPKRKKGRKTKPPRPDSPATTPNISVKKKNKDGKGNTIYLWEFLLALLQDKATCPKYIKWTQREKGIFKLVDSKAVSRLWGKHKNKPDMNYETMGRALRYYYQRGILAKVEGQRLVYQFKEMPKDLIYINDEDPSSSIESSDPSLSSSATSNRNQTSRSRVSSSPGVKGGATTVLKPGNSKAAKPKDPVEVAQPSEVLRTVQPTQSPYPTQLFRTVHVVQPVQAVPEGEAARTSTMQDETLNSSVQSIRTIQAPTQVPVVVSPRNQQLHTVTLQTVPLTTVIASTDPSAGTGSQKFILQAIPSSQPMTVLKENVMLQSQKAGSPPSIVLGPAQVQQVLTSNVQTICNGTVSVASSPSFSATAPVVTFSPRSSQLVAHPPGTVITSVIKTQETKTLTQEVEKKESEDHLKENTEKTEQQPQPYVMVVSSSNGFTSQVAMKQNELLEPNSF
# Procedure, shortened: as §1
# EHF = target: T4, EHF (Homo sapiens, UniProt Q9NZC4 1-300)
# T4 sequence: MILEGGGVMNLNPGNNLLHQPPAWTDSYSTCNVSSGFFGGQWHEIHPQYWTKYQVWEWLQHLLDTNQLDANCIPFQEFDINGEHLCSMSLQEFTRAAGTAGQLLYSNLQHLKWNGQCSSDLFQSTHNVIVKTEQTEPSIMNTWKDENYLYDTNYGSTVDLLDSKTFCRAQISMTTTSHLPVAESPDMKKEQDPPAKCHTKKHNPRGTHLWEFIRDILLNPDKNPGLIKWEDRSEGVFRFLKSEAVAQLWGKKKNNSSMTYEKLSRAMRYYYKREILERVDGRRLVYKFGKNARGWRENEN
# Procedure, shortened: as §1
# SPI1 = SPI1 (Homo sapiens, UniProt P17947 1-270)
# Procedure, shortened: as §1
# SPIB = SPIB (Homo sapiens, UniProt Q01892 1-262)
# Sequence of SPIB (Q01892 whole entry): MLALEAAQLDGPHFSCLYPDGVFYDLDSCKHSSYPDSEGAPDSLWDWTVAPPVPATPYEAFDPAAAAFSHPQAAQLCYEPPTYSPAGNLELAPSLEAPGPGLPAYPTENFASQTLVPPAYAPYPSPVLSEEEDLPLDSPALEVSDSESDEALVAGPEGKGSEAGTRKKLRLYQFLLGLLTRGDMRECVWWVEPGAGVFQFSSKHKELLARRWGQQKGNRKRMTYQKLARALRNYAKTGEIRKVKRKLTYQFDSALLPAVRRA
# Procedure, shortened: as §1
# ETV5 = ETV5 (Homo sapiens, UniProt P41161 1-510)
# Sequence of ETV5 (P41161 whole entry): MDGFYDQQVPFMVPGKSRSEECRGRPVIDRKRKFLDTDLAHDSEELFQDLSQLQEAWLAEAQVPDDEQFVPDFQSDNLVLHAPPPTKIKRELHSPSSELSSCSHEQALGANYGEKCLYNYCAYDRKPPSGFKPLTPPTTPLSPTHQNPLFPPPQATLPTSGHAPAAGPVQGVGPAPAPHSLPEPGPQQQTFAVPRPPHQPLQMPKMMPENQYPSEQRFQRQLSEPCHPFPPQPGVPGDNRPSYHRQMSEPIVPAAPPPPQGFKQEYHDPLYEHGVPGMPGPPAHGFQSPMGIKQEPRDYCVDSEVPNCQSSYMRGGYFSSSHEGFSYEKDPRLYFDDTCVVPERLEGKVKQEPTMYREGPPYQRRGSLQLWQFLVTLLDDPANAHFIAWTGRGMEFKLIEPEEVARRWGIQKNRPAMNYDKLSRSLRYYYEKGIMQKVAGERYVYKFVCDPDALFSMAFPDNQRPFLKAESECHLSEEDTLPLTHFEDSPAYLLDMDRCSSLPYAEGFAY
# Procedure, shortened: as §1
# SPIC = target: T5, SPIC (Homo sapiens, UniProt Q8N5J4 1-248)
# T5 sequence: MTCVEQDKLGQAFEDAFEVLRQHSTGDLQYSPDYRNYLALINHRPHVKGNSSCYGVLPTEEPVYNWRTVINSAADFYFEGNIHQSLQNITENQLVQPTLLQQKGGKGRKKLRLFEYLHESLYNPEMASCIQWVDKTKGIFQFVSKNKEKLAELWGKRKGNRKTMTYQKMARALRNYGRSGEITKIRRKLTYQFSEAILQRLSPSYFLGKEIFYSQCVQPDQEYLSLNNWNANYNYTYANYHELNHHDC
# Procedure, shortened: as §1
# ELF4 = ELF4 (Homo sapiens, UniProt Q99607 1-663)
# Sequence of ELF4 (Q99607 whole entry): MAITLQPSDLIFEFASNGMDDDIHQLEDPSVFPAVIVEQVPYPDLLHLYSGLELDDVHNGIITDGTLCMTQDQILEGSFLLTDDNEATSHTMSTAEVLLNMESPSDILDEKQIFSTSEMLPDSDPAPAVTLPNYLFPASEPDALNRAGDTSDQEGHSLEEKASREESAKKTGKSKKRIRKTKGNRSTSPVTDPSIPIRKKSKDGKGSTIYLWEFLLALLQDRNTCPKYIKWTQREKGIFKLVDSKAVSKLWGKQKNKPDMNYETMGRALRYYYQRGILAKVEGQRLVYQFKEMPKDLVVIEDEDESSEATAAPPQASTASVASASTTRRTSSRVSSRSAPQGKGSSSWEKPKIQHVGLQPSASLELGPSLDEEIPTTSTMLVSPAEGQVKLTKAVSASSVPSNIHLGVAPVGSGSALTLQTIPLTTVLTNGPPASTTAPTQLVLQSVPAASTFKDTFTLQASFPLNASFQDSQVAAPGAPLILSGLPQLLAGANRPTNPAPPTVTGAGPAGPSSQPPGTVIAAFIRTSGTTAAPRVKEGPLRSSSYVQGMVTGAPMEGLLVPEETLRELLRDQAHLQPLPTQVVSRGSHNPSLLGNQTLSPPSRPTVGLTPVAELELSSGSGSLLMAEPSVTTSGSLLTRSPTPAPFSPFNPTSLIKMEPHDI
# Procedure, shortened: as §1
# ETV1 = ETV1 (Homo sapiens, UniProt P50549 1-477)
# Sequence of ETV1 (P50549 whole entry): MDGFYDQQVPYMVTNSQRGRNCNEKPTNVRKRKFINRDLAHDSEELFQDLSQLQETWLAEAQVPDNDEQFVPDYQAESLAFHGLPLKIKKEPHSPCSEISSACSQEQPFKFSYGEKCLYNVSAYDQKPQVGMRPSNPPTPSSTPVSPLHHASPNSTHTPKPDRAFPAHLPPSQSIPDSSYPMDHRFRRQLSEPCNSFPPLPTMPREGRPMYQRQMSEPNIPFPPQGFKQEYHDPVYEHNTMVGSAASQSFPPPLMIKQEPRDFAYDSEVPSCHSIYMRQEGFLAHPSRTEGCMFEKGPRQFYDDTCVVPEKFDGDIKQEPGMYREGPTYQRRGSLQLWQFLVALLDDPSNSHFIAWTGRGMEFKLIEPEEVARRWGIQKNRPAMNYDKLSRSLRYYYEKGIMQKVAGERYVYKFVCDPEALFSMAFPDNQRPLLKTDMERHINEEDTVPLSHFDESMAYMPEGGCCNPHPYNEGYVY
# Procedure, shortened: as §1
# ERF = target: T6, ERF (Homo sapiens, UniProt P50548 1-548)
# T6 sequence: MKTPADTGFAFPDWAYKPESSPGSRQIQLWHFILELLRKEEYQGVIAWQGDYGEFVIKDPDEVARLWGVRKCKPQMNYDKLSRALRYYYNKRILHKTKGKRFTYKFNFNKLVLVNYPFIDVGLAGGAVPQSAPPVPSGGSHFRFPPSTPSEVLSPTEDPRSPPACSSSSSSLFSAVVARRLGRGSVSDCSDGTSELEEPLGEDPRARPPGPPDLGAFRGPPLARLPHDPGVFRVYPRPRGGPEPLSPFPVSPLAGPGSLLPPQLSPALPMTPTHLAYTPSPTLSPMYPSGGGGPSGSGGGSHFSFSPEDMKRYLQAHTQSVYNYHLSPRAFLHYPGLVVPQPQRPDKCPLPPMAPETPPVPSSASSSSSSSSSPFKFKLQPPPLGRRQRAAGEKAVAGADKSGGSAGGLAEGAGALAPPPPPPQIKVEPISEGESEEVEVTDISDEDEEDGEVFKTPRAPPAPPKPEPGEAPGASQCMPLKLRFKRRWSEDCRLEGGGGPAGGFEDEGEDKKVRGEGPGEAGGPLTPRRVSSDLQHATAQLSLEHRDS
# Procedure, shortened: as §1
# ETS2 = target: T7, ETS2 (Homo sapiens, UniProt P15036 1-469)
# T7 sequence: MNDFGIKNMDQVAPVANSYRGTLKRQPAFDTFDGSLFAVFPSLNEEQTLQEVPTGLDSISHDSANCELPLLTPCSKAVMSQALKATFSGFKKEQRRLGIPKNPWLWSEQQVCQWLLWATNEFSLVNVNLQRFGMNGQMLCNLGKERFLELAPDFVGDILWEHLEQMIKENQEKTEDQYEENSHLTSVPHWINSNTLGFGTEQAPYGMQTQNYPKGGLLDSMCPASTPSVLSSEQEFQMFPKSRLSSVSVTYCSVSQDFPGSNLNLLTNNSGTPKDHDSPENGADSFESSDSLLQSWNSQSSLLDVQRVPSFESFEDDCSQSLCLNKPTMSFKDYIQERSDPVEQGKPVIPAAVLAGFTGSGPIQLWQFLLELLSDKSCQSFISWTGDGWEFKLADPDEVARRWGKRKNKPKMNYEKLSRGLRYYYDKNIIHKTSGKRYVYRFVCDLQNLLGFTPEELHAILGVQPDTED
# Procedure, shortened: as §1
# ETV6 = ETV6 (Homo sapiens, UniProt P41212 1-452)
# Sequence of ETV6 (P41212 whole entry): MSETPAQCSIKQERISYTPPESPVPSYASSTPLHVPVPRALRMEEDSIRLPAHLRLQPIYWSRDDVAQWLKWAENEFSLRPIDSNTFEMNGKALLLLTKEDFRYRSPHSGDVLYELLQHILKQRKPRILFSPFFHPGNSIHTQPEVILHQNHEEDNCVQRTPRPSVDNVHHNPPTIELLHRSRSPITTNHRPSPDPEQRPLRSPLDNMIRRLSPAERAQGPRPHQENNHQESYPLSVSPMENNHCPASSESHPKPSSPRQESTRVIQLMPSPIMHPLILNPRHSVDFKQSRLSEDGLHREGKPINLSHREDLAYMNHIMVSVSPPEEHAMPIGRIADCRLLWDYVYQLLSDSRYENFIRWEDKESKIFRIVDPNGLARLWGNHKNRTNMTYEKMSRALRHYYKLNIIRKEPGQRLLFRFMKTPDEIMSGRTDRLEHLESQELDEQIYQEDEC
# Procedure, shortened: as §1
sequence,measurement,setting,value
TCGTCA,binding signal,FLI1,"1.05 fold enrichment (6-mer frequency, TF over GST control)"
same,binding signal,ELK1,"1.09 fold enrichment (6-mer frequency, TF over GST control)"
same,binding signal,GABPA,"1.06 fold enrichment (6-mer frequency, TF over GST control)"
same,binding signal,ELF1,"1.04 fold enrichment (6-mer frequency, TF over GST control)"
same,binding signal,EHF,"1.02 fold enrichment (6-mer frequency, TF over GST control)"
same,binding signal,SPI1,"1.02 fold enrichment (6-mer frequency, TF over GST control)"
same,binding signal,SPIB,"1.04 fold enrichment (6-mer frequency, TF over GST control)"
same,binding signal,ETV5,"1.04 fold enrichment (6-mer frequency, TF over GST control)"
same,binding signal,SPIC,"1.15 fold enrichment (6-mer frequency, TF over GST control)"
same,binding signal,ELF4,"1.11 fold enrichment (6-mer frequency, TF over GST control)"
same,binding signal,ETV1,"1.09 fold enrichment (6-mer frequency, TF over GST control)"
same,binding signal,ERF,"1.06 fold enrichment (6-mer frequency, TF over GST control)"
same,binding signal,ETS2,"1.1 fold enrichment (6-mer frequency, TF over GST control)"
same,binding signal,ETV6,"1.03 fold enrichment (6-mer frequency, TF over GST control)"
